We go through 35 compounds from PubChem BioAssay (Tox21).

Structures are written as SMILES. A number with no mark means an inactive call. Results filed as inconclusive are left out. Activity calls are given as the source filed them. Calls come from the whole dose curve.
% is set by controls: 0 for no effect and ±100 for the full control effect.

Sequence of Acetylcholinesterase (Homo sapiens) (P22303 whole entry, looked up): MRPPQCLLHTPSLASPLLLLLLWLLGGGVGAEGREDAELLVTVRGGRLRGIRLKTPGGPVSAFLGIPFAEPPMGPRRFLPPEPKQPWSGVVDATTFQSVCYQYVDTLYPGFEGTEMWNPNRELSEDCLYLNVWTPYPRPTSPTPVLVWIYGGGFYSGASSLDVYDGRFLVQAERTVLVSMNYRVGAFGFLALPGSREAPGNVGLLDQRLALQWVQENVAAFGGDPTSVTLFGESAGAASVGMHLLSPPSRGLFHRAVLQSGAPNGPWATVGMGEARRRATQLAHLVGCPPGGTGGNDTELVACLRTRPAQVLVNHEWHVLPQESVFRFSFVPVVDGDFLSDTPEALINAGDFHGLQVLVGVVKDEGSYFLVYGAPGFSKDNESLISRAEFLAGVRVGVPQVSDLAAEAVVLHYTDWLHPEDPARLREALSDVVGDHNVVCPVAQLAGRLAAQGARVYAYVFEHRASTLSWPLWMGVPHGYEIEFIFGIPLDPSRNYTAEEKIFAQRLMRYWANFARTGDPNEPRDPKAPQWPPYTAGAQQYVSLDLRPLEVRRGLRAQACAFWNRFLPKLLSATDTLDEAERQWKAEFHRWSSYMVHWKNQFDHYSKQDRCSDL

The first experiment has as its target Acetylcholinesterase (Homo sapiens) (UniProt P22303). The experiment can be described thus: Acetylcholinesterase (AChE) small molecule antagonists: enzyme-based qHTS assay (AID 1347397). Note: nearly all actives have a fitted effect of over 55% in size. Conditions: Potency: AChE enzyme activity inhibition; outcome: AChE enzyme activity inhibition; series mostly up to 115 µM; activity change, negative = inhibition: at the top concentration. Put shortly: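 Recombinant human AChE (50 mU/mL) preincubated with compound 30 min at room temperature; acetylthiocholine plus DTNB then added, and thiocholine formation read colorimetrically after 10 min at room temperature. DMSO served as vehicle control.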
In general terms: qHTS replaces the single test concentration by a dilution series.
Consider `[O-][Br+2]([O-])O`, for which the “activity change, negative = inhibition” value is 2.03% [at 53 µM].
The same measure, in the same setting: the figure for `CCOP(=S)(OCC)SCCl` is -6.39%.
Take `CCC(C)C(C)(COC(N)=O)COC(N)=O` (configuration not stated): the “activity change, negative = inhibition” value is -0.467% [at 53 µM].
In the case of `ClC1=C(Cl)C2(Cl)C(CBr)CC1(Cl)C2(Cl)Cl` (configuration not stated), the Potency entry is “inactive”.
On to `CCOC1Oc2ccc(OS(C)(=O)=O)cc2C1(C)C` (configuration not stated), for which the “activity change, negative = inhibition” value is -1.45%.
With `CC(C)(N)Cc1ccc(Cl)cc1`, the “activity change, negative = inhibition” value is 0.126% [at 53 µM].
For `CCOC(=O)CC(SP(=S)(OC)OC)C(=O)OCC` (configuration not stated), the Potency entry is “inactive”.
On to `O=C/C=C/c1ccco1`, for which the “activity change, negative = inhibition” value was 1.49%.
As to `COc1cc(CCN)cc(OC)c1OC`, the “activity change, negative = inhibition” value is 0.869%.
In the case of `CNC(=O)NC(O)C(Cl)(Cl)Cl` (configuration not stated), the “activity change, negative = inhibition” value is 0.954% [at 53 µM].
On the same count and under the same terms, to `O=C(NC(O)C(Cl)(Cl)Cl)NC(O)C(Cl)(Cl)Cl` (configuration not stated) belongs 0.27% [at 53 µM]; to `O=C(O)CBr`, 0%.
For the compound `CC(C)[C@]12CC(=O)[C@H](C)[C@H]1C2`, the “activity change, negative = inhibition” value was 0.405%.
With `CN(C)C(=O)Oc1cc(OC(=O)N(C)C)cc(C(O)CNC(C)(C)C)c1` (configuration not stated), the “activity change, negative = inhibition” value is -14.9% [at 53 µM].
In the case of `C=C(C)[C@H]1CN[C@H](C(=O)O)[C@H]1CC(=O)O`, the “activity change, negative = inhibition” value was -0.277% [at 53 µM].
Still for that read-out and setting: to `CC(C)(O)C(Cl)(Cl)Cl` belongs 1.08% [at 53 µM].
For `Cn1c(CCCC(=O)O)nc2cc(N(CCCl)CCCl)ccc21`, the “activity change, negative = inhibition” value was -0.27% [at 53 µM].
Still for that read-out and setting: the figure for `CCN(CCO)CCn1c(Cc2ccccc2)nc2c1c(=O)n(C)c(=O)n2C` is -0.234% [at 53 µM]; for `CC(C)C(C)(N)C#N` (configuration not stated) it is 1.32%.
Turning to `O=P(O)(O)CN(CP(=O)(O)O)CP(=O)(O)O`, the Potency entry is “inactive”.
For `Cc1ccc(Cl)c(O)c1`, the “activity change, negative = inhibition” value was 1.88% [at 53 µM].
Same read-out and setting: the figure for `C/C=C/CC#N` is -0.682%.
As to `ClCCCCCCCl`, the “activity change, negative = inhibition” value is 0.516%.
On to `CCCCCCC(=O)CCCCCC/C=C/C[C@@H](O)[C@H](O)[C@@](N)(CO)C(=O)O`, for which the activity change, negative = inhibition is 0.415% [at 23.6 µM].
On to `O=C1C2CC=CCC2C(=O)N1SC(Cl)(Cl)Cl` (configuration not stated), for which the “activity change, negative = inhibition” value is 1.11%.
On the same count and under the same terms, the figure for `N#CN` is 0.181% [at 300 µM]; for `CN=CNc1ccc(C)cc1C` it is -1.55%; for `C=CCc1cc(OC)c2c(c1)OCO2` it is -0.409%.
Turning to `CN(C)CCc1c[nH]c2cccc(OP(=O)(O)O)c12`, the “activity change, negative = inhibition” value was 5.19%.
Turning to `NCCOS(=O)(=O)O`, the “activity change, negative = inhibition” value is -1.03%.
Regarding `C[C@H]1CCCC(=O)CCC/C=C/c2cc(O)cc(O)c2C(=O)O1`, the Potency result is “inactive”.
Take `CC(C)NCC(O)c1ccc([N+](=O)[O-])cc1` (configuration not stated): the “activity change, negative = inhibition” value was 0.264% [at 53 µM].
As for `c1ccc2c(c1)CCNC2`, the “activity change, negative = inhibition” value was -2.86%.
For the compound `CC(C)(C)NC[C@H](O)c1ccc(O)cc1Cl`, the “activity change, negative = inhibition” value is 0.97% [at 53 µM].
Turning to `OP(O)c1ccccc1`, the “activity change, negative = inhibition” value was 1.91%.

The target is the same in a further experiment. The experiment can be described thus: Acetylcholinesterase (AChE) small molecule antagonists: fluorescence cell-based qHTS assay (AID 1347398). Note: nearly all actives have a fitted effect of over 50% in size. The note with it: SH-SY5Y cells; Potency: AChE activity; outcome: AChE activity; series mostly up to 115 µM; activity change, negative = inhibition: at the top concentration. Put shortly: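 SH-SY5Y cells (2000/well), attached overnight, incubated with compound 30 min at 37 C. Acetylthiocholine plus Thiolite Green then added for 40 min at room temperature. Thiocholine fluorescence (Ex/Em 490/520 nm) reports cellular AChE activity.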
For the compound `[O-][Br+2]([O-])O`, the “activity change, negative = inhibition” value is 2.86% [at 53.7 µM].
On to `CCOP(=S)(OCC)SCCl`, for which the “activity change, negative = inhibition” value was -8.76%.
On the same count and under the same terms, the figure for `CCC(C)C(C)(COC(N)=O)COC(N)=O` (configuration not stated) is 0.228% [at 53.7 µM].
Turning to `ClC1=C(Cl)C2(Cl)C(CBr)CC1(Cl)C2(Cl)Cl` (configuration not stated), the Potency entry was “inactive”.
With `CCOC1Oc2ccc(OS(C)(=O)=O)cc2C1(C)C` (configuration not stated), the “activity change, negative = inhibition” value was 1.26%.
On the same count and under the same terms, the figure for `CC(C)(N)Cc1ccc(Cl)cc1` is 5.01% [at 53.7 µM].
With `CCOC(=O)CC(SP(=S)(OC)OC)C(=O)OCC` (configuration not stated), the Potency result was “inactive”.
Consider `O=C/C=C/c1ccco1`, for which the “activity change, negative = inhibition” value was -0.0234%.
As for `COc1cc(CCN)cc(OC)c1OC`, the “activity change, negative = inhibition” value was -5.42%.
Still for that read-out and setting: the figure for `CNC(=O)NC(O)C(Cl)(Cl)Cl` (configuration not stated) is -3.49% [at 53.7 µM]; for `O=C(NC(O)C(Cl)(Cl)Cl)NC(O)C(Cl)(Cl)Cl` (configuration not stated) it is -13.5% [at 53.7 µM].
Same read-out and setting: to `O=C(O)CBr` belongs -1.5%; to `CC(C)[C@]12CC(=O)[C@H](C)[C@H]1C2`, -1.08%.
In the case of `CN(C)C(=O)Oc1cc(OC(=O)N(C)C)cc(C(O)CNC(C)(C)C)c1` (configuration not stated), the “activity change, negative = inhibition” value is -23.1% [at 53.7 µM].
In the case of `C=C(C)[C@H]1CN[C@H](C(=O)O)[C@H]1CC(=O)O`, the “activity change, negative = inhibition” value is 6.79% [at 53.7 µM].
With `CC(C)(O)C(Cl)(Cl)Cl`, the “activity change, negative = inhibition” value was -10.3% [at 53.7 µM].
As for `Cn1c(CCCC(=O)O)nc2cc(N(CCCl)CCCl)ccc21`, the “activity change, negative = inhibition” value was 14.9% [at 53.7 µM].
